This passage reports Potency and outcome results from PubChem BioAssay (NCATS).

Results filed as inconclusive are left out. Calls of active or inactive are those of the source. Calls follow the shape of the dose curve; as a rule, active = well fitted curve in the direction sought with a large enough effect; inconclusive = small, poorly fitted or top-dose-only effect, or another doubt; inactive = no such curve, though single readings can be large; an effect the other way counts as inactive or inconclusive.

Test [1] in a line: Quantitative High-Throughput drug screen in 47 multiple myeloma cell lines against the NCATS MIPE library collection: RPMI8226_ATCC cell viability assay (AID 1919871). Also: nearly all actives have a fitted effect of over 30% in size. Also: potency is read from the fitted curve at half-maximal effect. The gist of the method: (§1)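 Readout: median RLU from CellTiter-Glo after 5 min at room temperature. Preceding step was 48 h drug treatment of 500 cells/well at 37 °C, 5% CO2, with DMSO-only and media-only control wells.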

The nature of test [2]: Quantitative High-Throughput drug screen in 47 multiple myeloma cell lines against the NCATS MIPE library collection: OPM2_DSMZ cell viability assay (AID 1919872). Also: nearly all actives have a fitted effect of over 30% in size. Also: potency is read from the fitted curve at half-maximal effect. The gist of the method: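 Luminescent ATP measurement with CellTiter-Glo gives viability, scaled between DMSO-only wells (100%) and media-only wells (0%). Cells, 500 per well, faced library compounds for 48 hours at 37C.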

The nature of test [3]: Quantitative High-Throughput drug screen in 47 multiple myeloma cell lines against the NCATS MIPE library collection: KMS28BM_JCRB cell viability assay (AID 1919874). Also: nearly all actives have a fitted effect of over 35% in size. Also: potency is read from the fitted curve at half-maximal effect. Summed up:
as §1

Test [4] in a line: Quantitative High-Throughput drug screen in 47 multiple myeloma cell lines against the NCATS MIPE library collection: KMS11_JCRBsus cell viability assay (AID 1919873). Also: nearly all actives have a fitted effect of over 50% in size. Also: potency is read from the fitted curve at half-maximal effect. The gist of the method: as §1
Test [5] has as its target Cytochrome P450 2C19 (Homo sapiens) (UniProt P33261). Put plainly: qHTS for inhibitors of CYP2C19 against the NCATS DSHEA and TCM libraries (AID 1919974). Also: potency is read from the fitted curve at half-maximal effect. To be noted: CYP2C19 enzyme inhibition, luminescence qHTS. Summed up: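 Substances were tested against enzyme with a pro-luciferin substrate; minus-enzyme wells served as background. After NADPH-initiated oxidation (30-45 min, RT), light was generated with P450-Glo reagent.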
Background: In qHTS, concentration-response curves come from the screen itself.

Test [6] is described as follows: KB-3-1 P-gp reporter qHTS against the NCATS DSHEA and TCM libraries (AID 1919975). Summed up: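 KB-3-1 parental line, 1536-well qHTS: cells seeded, ~4 h attachment, pintool compound addition, ~72 h at 37C, then CellTiter-Glo, 30 min RT, luminescence. Concentration-response format.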

Chain of Cytochrome P450 2C19 (Homo sapiens) (P33261 whole entry, looked up): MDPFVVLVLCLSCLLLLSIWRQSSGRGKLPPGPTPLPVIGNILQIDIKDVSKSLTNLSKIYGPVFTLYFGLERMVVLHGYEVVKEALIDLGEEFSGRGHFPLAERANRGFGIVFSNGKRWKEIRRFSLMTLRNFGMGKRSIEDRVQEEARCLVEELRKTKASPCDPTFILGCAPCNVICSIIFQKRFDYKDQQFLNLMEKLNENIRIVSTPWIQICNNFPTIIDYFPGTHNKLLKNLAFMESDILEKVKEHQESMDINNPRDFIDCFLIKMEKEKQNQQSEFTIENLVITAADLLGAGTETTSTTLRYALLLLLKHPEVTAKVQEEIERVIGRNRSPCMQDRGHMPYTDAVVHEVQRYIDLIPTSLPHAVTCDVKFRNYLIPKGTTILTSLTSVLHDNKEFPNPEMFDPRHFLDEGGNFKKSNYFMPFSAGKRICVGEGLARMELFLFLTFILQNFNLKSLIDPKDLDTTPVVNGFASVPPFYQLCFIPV

Turning to `COc1ccc(Cc2ccc(NC(N)=O)cc2)cc1-c1cccc(Cl)c1`, the Potency result in test [1] and in test [2] was “inactive” each time. In addition, the Potency in test [3] is 13.2 µM (active).

For the compound `c1cc(-c2sc(-c3ccncc3)c(-c3ccncc3)c2-c2ccncc2)ccn1`, the Potency result in test [1], in test [2], in test [4] and in test [3] was “inactive” each time.

As for `OC[C@H]1O[C@@H](Oc2cc(O)cc(C=Cc3ccc(O)cc3)c2)[C@H](O)[C@@H](O)[C@H]1O`, the Potency result in test [1], in test [2], in test [4] and in test [3] was “inactive” throughout.

Regarding `COc1cccc(-c2cc(=O)c3ccccc3o2)c1N`, the Potency entry in test [1], in test [2] and in test [4] was “inactive” throughout.

For `N[C@@]1(C(=O)O)CS(=O)(=O)[C@H]2[C@H](C(=O)O)[C@H]21`, the Potency result in test [1], in test [2], in test [4] and in test [3] was “inactive” in each case.

As for `COc1cc(Nc2ncc(F)c(Nc3ccc4c(n3)NC(=O)C(C)(C)O4)n2)cc(OC)c1OC`, the Potency in test [1] is 4.18 µM (active); in test [2], 5.9 µM (active). In addition, the Potency result in test [3] is “inactive”.

Regarding `O=C(Nc1c(Cl)cncc1Cl)c1ccc(OC(F)F)c(OCC2CC2)c1`, the Potency entry in test [1], in test [2], in test [4] and in test [3] was “inactive” in each case.

As for `Clc1ccc(-c2nc3sccn3c2C=NOCc2ccc(Cl)c(Cl)c2)cc1`, the Potency result in test [1], in test [2], in test [4] and in test [3] was “inactive” throughout.

In the case of `NC(=O)NN=Cc1ccc([N+](=O)[O-])o1`, the Potency result in test [1], in test [2], in test [4] and in test [3] was “inactive” each time.

Consider `COc1cccc([C@@H](C)NCCCc2ccccc2Cl)c1`, for which the Potency result in test [1], in test [2] and in test [3] was “inactive” each time.

Turning to `CC(=O)OC1C(C)OC(Oc2c(-c3ccc(O)cc3)oc3cc(O)cc(O)c3c2=O)C(O)C1OC(C)=O` (stereo not drawn), the Potency in test [1] is 10.5 µM (active). The Potency result in test [2] and in test [3] was “inactive” in each case.

Regarding `O=c1cc(-c2ccc(O)cc2)oc2cc(O)cc(O)c12`, the Potency in test [1] was 23.5 µM (active); in test [4], 20.9 µM (active); in test [5] it was 6.31 µM (active). The outcome in test [6] was inactive.
